Laboratory results from publication PMC4336329 (PLoS ONE, 2015).
Hit rate of the full screen: of about 310,000 compounds, about 14,000 (4.5%) showed an effect of 50% or more. Effects have a minus sign here. For the sample, strong results were picked, then their nearest neighbours and some compounds at random.

target: human ether-à-go-go-related gene (hERG) potassium channel (human, UniProt Q12809); assay: primary screen, population patch clamp on CHO cells stably expressing hERG; higher = less effect of the substance
Sequence (Q12809 whole entry, looked up): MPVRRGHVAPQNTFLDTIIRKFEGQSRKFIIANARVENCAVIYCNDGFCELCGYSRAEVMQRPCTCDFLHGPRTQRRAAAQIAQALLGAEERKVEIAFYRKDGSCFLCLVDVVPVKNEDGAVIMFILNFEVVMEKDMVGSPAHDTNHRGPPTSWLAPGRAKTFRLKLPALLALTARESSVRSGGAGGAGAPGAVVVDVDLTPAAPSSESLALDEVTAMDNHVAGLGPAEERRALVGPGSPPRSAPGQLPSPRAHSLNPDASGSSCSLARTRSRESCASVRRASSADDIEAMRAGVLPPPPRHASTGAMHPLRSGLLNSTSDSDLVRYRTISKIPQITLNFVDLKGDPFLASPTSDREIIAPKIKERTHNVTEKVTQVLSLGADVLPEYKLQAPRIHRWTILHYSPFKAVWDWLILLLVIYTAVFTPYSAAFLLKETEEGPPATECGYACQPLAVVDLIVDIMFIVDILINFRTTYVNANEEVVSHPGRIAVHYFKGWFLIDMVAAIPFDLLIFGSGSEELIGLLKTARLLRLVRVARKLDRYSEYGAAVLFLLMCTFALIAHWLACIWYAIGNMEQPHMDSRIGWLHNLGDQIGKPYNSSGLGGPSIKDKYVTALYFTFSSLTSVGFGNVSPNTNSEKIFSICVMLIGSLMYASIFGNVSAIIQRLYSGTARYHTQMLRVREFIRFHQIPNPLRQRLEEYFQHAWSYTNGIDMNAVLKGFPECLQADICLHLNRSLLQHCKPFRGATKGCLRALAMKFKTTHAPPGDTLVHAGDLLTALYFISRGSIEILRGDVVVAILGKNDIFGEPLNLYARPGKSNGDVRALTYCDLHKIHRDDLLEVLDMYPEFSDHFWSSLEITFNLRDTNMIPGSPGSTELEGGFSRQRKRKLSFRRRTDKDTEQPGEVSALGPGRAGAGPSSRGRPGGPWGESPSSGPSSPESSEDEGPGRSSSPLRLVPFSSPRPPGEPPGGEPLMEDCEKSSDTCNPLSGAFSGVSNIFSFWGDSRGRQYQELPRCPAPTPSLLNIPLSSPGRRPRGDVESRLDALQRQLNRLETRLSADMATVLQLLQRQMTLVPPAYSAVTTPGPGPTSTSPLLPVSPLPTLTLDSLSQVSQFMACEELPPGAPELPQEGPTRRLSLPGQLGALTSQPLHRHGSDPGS
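Note: peak tail current of the secondary pulse compared with the same well before compound.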

Row | SMILES | hERG current change (%, negative = inhibition) at 10uM
1 | COc1ccc(Cl)cc1C(=O)NNC(=O)CSc1nnnn1C | 9.95%
2 | O=C1CN(C(=S)NC(=O)c2ccccc2[N+](=O)[O-])CCN1 | 16.9%
3 | CS(=O)(=O)N(CC(=O)N1CCN(Cc2ccccc2)CC1)c1cccc(Cl)c1 | -63.8%
4 | Cc1ccc(S(=O)(=O)Nc2ccc3c(c2)nc(CCN2CCN(c4ccccn4)CC2)n3C)cc1 | -84.6%
5 | CCOC(=O)N1CCN(S(=O)(=O)c2c(C)cc(C)cc2C)CC1 | -5.61%
6 | CCOC(=O)c1nn(-c2ccccc2C)c(=O)cc1OCC(=O)N1CCN(c2ccccc2)CC1 | -24.6%
7 | CN(CC1CCCN(CCc2ccc(Cl)cc2)C1)C(=O)c1ccoc1 (centres unmarked) | -85.7%
8 | O=C(CN1CCN(C(=O)c2c(F)cccc2F)CC1)Nc1ccccc1F | -11.3%
9 | CC1(c2ccc(OC(F)F)cc2)NC(=O)N(CC(=O)Nc2cccc(F)c2)C1=O (centres unmarked) | 2.79%
10 | O=C(O/N=C\c1ccc(N2CCCCC2)c([N+](=O)[O-])c1)c1ccc(Cl)cc1Cl | -1.17%
11 | COc1ccc(CCN2C(=O)CC(N3CCN(S(=O)(=O)c4ccccc4)CC3)C2=O)cc1OC (centres unmarked) | -5.73%
12 | N#Cc1c(C(F)(F)F)cc(-c2ccc(F)cc2)nc1SCC(=O)O | 6.06%
13 | COC(=O)c1ccccc1OCCCN(C)C.O=C(O)C(=O)O | -17.4%
14 | CCC1CCCCN1CC(O)COCc1cccc(OC)c1 (centres unmarked) | 3.15%
15 | C/C(CC(=O)Nc1cc(Cl)ccc1Cl)=N\NC(=O)c1ccco1 | -6.6%
16 | C=Cc1ccc(C(=O)N2CCCC(CCC(=O)N3CCN(c4ccccn4)CC3)C2)cc1 (centres unmarked) | -4.57%
17 | O=C(NNC1CC(=O)N(c2ccc(Br)cc2)C1=O)c1ccccn1 (centres unmarked) | -4.01%
18 | O=C(CCN1C(=O)COc2ccccc21)NCCCN1CCN(c2ccc(F)cc2)CC1 | -63.7%
19 | CC(C)N1CCC(N2CCN(Cc3cc(F)ccc3-n3cccn3)CC2CCO)CC1 (centres unmarked) | -8.1%
20 | Cc1ccc(CNC(=O)CCCOc2cc(=O)n(C)c3ccccc23)o1 | -17.9%
21 | Cc1ccc(S(=O)(=O)NCCSc2nnnn2C)cc1 | -2.53%
22 | Cc1ccc(C(=O)N2CCN(c3ccc([N+](=O)[O-])c(N4CCOCC4)c3)CC2)cc1 | -60%
23 | N=c1c(C(=O)NC2CCCCC2)cc2c(=O)n3ccccc3nc2n1Cc1ccc(F)cc1 | -77%

Row | SMILES | hERG current change (%, negative = inhibition) at 10uM
24 | COc1ccc(CCNC(=O)C23CN(Cc4ccccc4)CC2C(c2cccc([N+](=O)[O-])c2)=NO3)cc1 (centres unmarked) | -7.39%
25 | Cc1nn(C)cc1CNC(=O)C1C2CCC(O2)C1C(=O)O (centres unmarked) | 23.7%
26 | COC(=O)c1cc2n(n1)CCN(Cc1ccc(C)cc1)C2=O | 1.46%
27 | Cc1ccc(S(=O)(=O)N2CCN(c3ccc(N4CCOCC4)nn3)CC2)cc1[N+](=O)[O-] | -4.74%
28 | O=C(CCn1c(=O)oc2ccccc21)N1CCN(c2ccccc2F)CC1 | -23.8%
29 | CC(C)(C)c1ccc(C(=O)N2CCC(C(=O)NCC3CCCO3)CC2)cc1 (centres unmarked) | -23.6%
30 | O=C(c1cccc(C(=O)N2CCN(Cc3ccccc3)CC2)c1)N1CCN(Cc2ccccc2)CC1 | -17.2%
31 | COc1ccc(OCC(=O)N2CCN(c3cccc(C(F)(F)F)c3)CC2)cc1 | -42.6%
32 | COC(=O)c1c(C)oc2ccc(OC(=O)N3CCOCC3)cc12 | -8.62%
33 | COc1cc(C)nc(N2CCCC(C(=O)Nc3cccc(Cl)c3C)C2)n1 (centres unmarked) | 0.916%
34 | O=C(CN1CCN(S(=O)(=O)c2ccc(Br)cc2)CC1)N/N=C/c1cccnc1 | -31.6%
35 | O=C1CCC(=O)N1CC(O)COc1ccccc1 (centres unmarked) | 4.87%
36 | Cc1nc2c3cc(Cl)ccc3n(CCN3CCCCC3)c2s1.Cl | -70%
37 | Cc1nnc2ccc(-c3ccc(NS(=O)(=O)c4ccc(F)cc4F)cc3)nn12 | -25.2%
38 | O=C(/C=C/c1cccnc1)c1ccc([N+](=O)[O-])cc1 | -42.3%
39 | O=C(CN1CCN(c2ccccc2O)CC1)NC(c1ccccc1)c1ccccc1 | -22.7%
40 | Cc1cc(C(=O)N2CCCC(N3CCN(c4ccccc4C)CC3)C2)nc(C)n1 (centres unmarked) | 4.27%
41 | O=C(c1cccc(C(F)(F)F)c1)C1CCCN(Cc2ccccc2O)C1 (centres unmarked) | -29%
42 | CC1CC(C)CN(S(=O)(=O)c2ccc3c(c2)oc(=O)n3CC(=O)N(C)Cc2ccccc2)C1 (centres unmarked) | 7.04%
43 | OC(CNCCc1ccccc1)COc1ccc(OCC(O)CNCCc2ccccc2)cc1 (centres unmarked) | 1.24%
44 | O=C(CSc1nnc(-c2cccnc2)n1Cc1ccco1)Nc1nc(-c2ccc(F)cc2)cs1 | -70.6%
45 | Cc1cccc(-n2c(C)cc(C)c(C#N)c2=O)c1 | 7.18%
46 | CN=C1CN(O)C(c2ccccc2)=c2cc(Cl)ccc2=N1 | 18.6%

Row | SMILES | hERG current change (%, negative = inhibition) at 10uM
47 | CCC(c1nnnn1Cc1ccccc1)N1CCN(C(=O)c2ccco2)CC1 (centres unmarked) | -36.3%
48 | COCCn1c(SCC(=O)Nc2cc(C)on2)nc2c(c1=O)SC(C)C2 (centres unmarked) | 10.5%
49 | COCCN1Cc2cccc(C(=O)N3CCN(c4cc(C)ccc4C)CC3)c2C1=O | -16.5%
50 | COc1ccc(C(=O)C2CCCN(C(=O)c3cccnc3OC)C2)cc1F (centres unmarked) | -4.56%
51 | O=C(Cn1c2ccc(F)cc2c2nc3n(c(=O)c21)CCS3)Nc1ccccc1C(F)(F)F | 15.6%
52 | CSc1nc(N(C)C)c2ccccc2n1 | -19%
53 | CN1CCN(C(=O)c2ccccc2-c2nc(-c3ccc(Cl)cc3)no2)CC1 | -65.6%
54 | Cc1ccc(N2CC(C(=O)N3CCOCC3)CC2=O)cc1C (centres unmarked) | 6.52%
55 | Cc1cc(=O)c2cc(Br)ccc2n1CC(=O)NCc1ccccc1 | -12.8%
56 | C=CCSc1nnc(-c2ccccc2N=Cc2c(C)[nH]n(-c3ccccc3)c2=O)c(=O)[nH]1 | -26.5%
57 | CCOc1ccc(CN(C)C(C)C(=O)NCCc2ccc(F)cc2)cc1 (centres unmarked) | -71.5%
58 | O=C(Nc1ccc(-c2n[nH]c(=S)o2)cc1)c1ccccc1 | 15.6%
59 | C/C(=N\NC(=O)c1ccc(N(C)C)cc1)c1ccc(C)c(C)c1 | -14.5%
60 | CC(NC(=O)CCNC(=O)c1ccco1)c1ccc(F)cc1 (centres unmarked) | 12.3%
61 | Cc1cc(Cl)ccc1NC(=O)CSc1nnc(-c2ccncc2)n1Cc1ccco1 | -52.8%
62 | CN(Cc1cc2ccccc2[nH]c1=O)C(=O)COc1ccccc1 | -8.32%
63 | COCCCN(C)C1CCN(C(=O)Nc2ccc(F)cc2)CC1 | -28.8%
64 | CCOC(=O)C1CCCN(C(=O)c2cn(CC(C)C)c(=O)c3cc(OC)c(OC)cc23)C1 (centres unmarked) | 5.47%
65 | O=C(CN1C(=O)C2CCCCC2C1=O)Nc1ccccc1N1CCCC1 (centres unmarked) | 1.43%
66 | C=CCn1c(COc2ccccc2)nnc1SC(C)C(=O)N/N=C/c1cc(Cl)ccc1O (centres unmarked) | 0.335%
67 | CN(C)C1=NCCN1CC1CCCCCC1 | -3.28%
68 | COc1cccc(/C=C/C(=O)OCC(=O)c2c[nH]c3ccccc23)c1OC | 9.29%
69 | O=C1/C(=C/c2ccccc2F)SC(=S)N1CC(=O)N1CCCCC1c1cccnc1 (centres unmarked) | 1.73%

Row | SMILES | hERG current change (%, negative = inhibition) at 10uM
70 | CC(C)CN(C(=O)CCC(=O)OCC(=O)N(C)c1ccccc1)c1c(N)n(CC(C)C)c(=O)[nH]c1=O | 10.7%
71 | CN(Cc1ccc(F)cc1)C(=O)c1sccc1-c1ccccc1 | 0.217%
72 | O=C(CN1CCN(CC(=O)Nc2ccc3c(c2)OCO3)CC1)Nc1ccc(F)cc1 | -73.4%
73 | Cc1ccc(-n2cc[nH]c2=S)cc1C | 22.7%
74 | Cc1nn(CCC(=O)O)c(C)c1C | 5.72%
75 | S=c1oc(-c2ccncc2)nn1CCc1ccncc1 | 13%
76 | Cc1cc(Cl)cc(Cl)c1OCCCCN(C)C.O=C(O)C(=O)O | -43.7%
77 | CCOc1ccccc1CNc1nc2nc3c(c(=O)n2[nH]1)CCC3 | 19.6%
78 | O=C(CCc1nc(-c2ccccc2F)no1)NCCN1CCc2ccccc2C1 | -50.4%
79 | COc1ccc(-n2nnnc2/C=C\Nc2ccc(C)cc2)cc1 | 16%
80 | COc1ccc2cc(CN(CCc3ccccc3)Cc3nnnn3Cc3ccco3)c(=O)[nH]c2c1 | -29.7%
81 | O=C(Nc1ccc(Br)cn1)c1cccc2ccccc12 | 12.2%
82 | CCCCOc1ccc(C(=O)Nn2cnnc2)cc1 | -0.225%
83 | CCCNC(=O)c1nc2ncc(Br)cn2n1 | -31.1%
84 | CC1=C(c2ccc(F)cc2)[N+](=O)C(C)(C)N1[O-] | 17.7%
85 | Cc1nnc(Nc2ccc3c(c2)OCO3)c2ccccc12 | -7.51%
86 | COc1cccc(CNC(=O)C23CN(Cc4ccccc4)CC2C(c2ccc([N+](=O)[O-])cc2)=NO3)c1 (centres unmarked) | -52.1%
87 | COc1ccc(NC(=O)N(CCc2ccccc2)Cc2cc3c(C)cc(C)cc3[nH]c2=O)cc1 | 14%
88 | N#Cc1cccc(NC(=O)CN2CCN(Cc3ccccc3)CC2)c1 | -65.1%
89 | CN(C)S(=O)(=O)N1CCC(Oc2cccc(C(=O)NC3CCOC3)c2)CC1 (centres unmarked) | 2.63%
90 | Nc1c2c(nc3ccccc13)CCN(Cc1ccccc1)C2 | -56.1%
91 | O=C(CCCn1nnc2ccccc2c1=O)N[C@@H](Cc1ccccc1)C(=O)O | 13%
92 | O=C(CN1C(=O)c2ccccc2C1=O)NCc1ccncc1 | -33.1%
